Measurements as given in PubChem BioAssay (NCI).
The panel holds about 83,000 compounds, 20% with a hit somewhere; the sample as a whole holds those more often.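 Plates (96-well) were seeded with cells, treated with compound at one concentration, and incubated for 48 hours before percent growth was determined.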 The source made the active and inactive calls. The calls were made as follows: active = growth percent below 10; inactive = the rest.

Columns and labels:
Test in all cases: NCI-60 one-dose screen, 48 h (100 = growth as untreated, 0 = no growth, -100 = all killed)
Details in all cases: 10 µM unless noted
NCI-H23 lung = test system: NCI-H23 lung
NCI-H226 lung = test system: NCI-H226 lung
NCI-H322M lung = test system: NCI-H322M lung
HOP-62 NSCLC = test system: HOP-62 NSCLC
NCI-H460 lung = test system: NCI-H460 lung
HOP-92 NSCLC = test system: HOP-92 NSCLC
NCI-H522 lung = test system: NCI-H522 lung
A549/ATCC NSCLC = test system: A549/ATCC NSCLC
786-0 renal = test system: 786-0 renal
COLO 205 colon = test system: COLO 205 colon

Measured: growth

N#Cc1c(-c2ccc(F)cc2)nc(N/N=C/c2c[nH]c3ccccc23)nc1N1CCOCC1
inactive: NCI-H23 lung 91.8% | NCI-H226 lung 125% | NCI-H322M lung 66.5% | HOP-62 NSCLC 69.6% | NCI-H460 lung 16.5% | HOP-92 NSCLC 68.1% | NCI-H522 lung 46.3% | A549/ATCC NSCLC 47.1% | COLO 205 colon 40.1%
active: 786-0 renal -24.4%

Cc1cccc(C)c1NC(=O)CN(CC(C)C)CC(O)COc1ccccc1 (stereo not given)
inactive: NCI-H23 lung 86% | NCI-H226 lung 94.9% | NCI-H322M lung 97.7% | HOP-62 NSCLC 90% | NCI-H460 lung 111% | HOP-92 NSCLC 91.4% | NCI-H522 lung 82.3% | A549/ATCC NSCLC 90.6% | 786-0 renal 78.6% | COLO 205 colon 100%

O=C(O)COc1ccc2c(=O)c3sc4c(=O)c5ccccc5c(=O)c4c3c(=O)c2c1
inactive: NCI-H226 lung 28.6% | HOP-92 NSCLC 104% | NCI-H522 lung 10.9% | 786-0 renal 70.9%
active: NCI-H23 lung -39.6% | NCI-H322M lung -96.5% | HOP-62 NSCLC -81.1% | NCI-H460 lung -63.2% | A549/ATCC NSCLC -44.8% | COLO 205 colon -46.2%

c1ccc(-c2n(Cc3ccc4ccccc4n3)cc[n+]2Cc2ccc3ccccc3n2)cc1
inactive: NCI-H23 lung 22.9% | NCI-H226 lung 36.2% | NCI-H322M lung 85.9% | HOP-62 NSCLC 74.3% | NCI-H460 lung 41.6% | NCI-H522 lung 16.2% | A549/ATCC NSCLC 73.3% | 786-0 renal 77.7%
active: HOP-92 NSCLC -6.03% | COLO 205 colon -49.3%

COc1ccc(C(=O)c2cc(OC)c(OC)c(OC)c2)cc1OC(=O)C(Cl)(Cl)Cl
active: NCI-H460 lung 5.08% | NCI-H522 lung -13.3%
inactive: NCI-H23 lung 26.9% | NCI-H226 lung 95.4% | NCI-H322M lung 38.4% | HOP-62 NSCLC 17.3% | HOP-92 NSCLC 50.3% | A549/ATCC NSCLC 19% | 786-0 renal 20.9% | COLO 205 colon 13%

CCc1n(Cc2ccc3ccccc3c2)c2ccccc2[n+]1Cc1ccc2ccccc2c1
inactive: NCI-H23 lung 28.8% | NCI-H226 lung 64.9% | NCI-H322M lung 90.7% | HOP-62 NSCLC 81.3% | NCI-H460 lung 53.6% | HOP-92 NSCLC 21.8% | NCI-H522 lung 12.1% | A549/ATCC NSCLC 74.2% | 786-0 renal 89% | COLO 205 colon 25%

COc1ccc(OCC(=O)OC(C)C)cc1
inactive: NCI-H23 lung 90.6% | NCI-H226 lung 95.3% | NCI-H322M lung 94% | HOP-62 NSCLC 101% | NCI-H460 lung 105% | HOP-92 NSCLC 104% | NCI-H522 lung 97.9% | A549/ATCC NSCLC 102% | 786-0 renal 104% | COLO 205 colon 104%

CC(C)(C)c1ccc2oc(=O)n(SC(Cl)(Cl)Cl)c2c1
inactive: NCI-H23 lung 95.1% | NCI-H226 lung 104% | NCI-H322M lung 106% | HOP-62 NSCLC 94.1% | NCI-H460 lung 96.6% | HOP-92 NSCLC 106% | NCI-H522 lung 79% | A549/ATCC NSCLC 97% | 786-0 renal 91.1% | COLO 205 colon 106%

CCOC(=O)C(=Cc1c(-c2ccccc2)[nH]c2ccccc12)C(=O)OCC
inactive: NCI-H23 lung 50.7% | NCI-H226 lung 60.1% | NCI-H322M lung 81.3% | HOP-62 NSCLC 75.9% | NCI-H460 lung 21.5% | A549/ATCC NSCLC 40.3% | 786-0 renal 90.4% | COLO 205 colon 58.7%
active: HOP-92 NSCLC -5.04% | NCI-H522 lung -33.7%

CCOC(=O)c1c(C)nc2c(c1N)/C(=C/c1ccccn1)C(=O)N2Cc1ccccc1
inactive: NCI-H23 lung 23.6% | NCI-H226 lung 44.4% | NCI-H322M lung 62.7% | HOP-92 NSCLC 30.5% | A549/ATCC NSCLC 44.6%
active: HOP-62 NSCLC -8.66% | NCI-H460 lung 4.8% | NCI-H522 lung 0.177% | 786-0 renal -64.8% | COLO 205 colon -42.7%

CC(C)NS(=O)(=O)c1cccc(-c2ccc3c4c(n(CCCN(C)C)c(=O)c3c2)-c2ccccc2C4=O)c1
inactive: NCI-H23 lung 98.6% | NCI-H226 lung 92.9% | NCI-H322M lung 104% | HOP-62 NSCLC 101% | NCI-H460 lung 28.5% | HOP-92 NSCLC 114% | NCI-H522 lung 86.7% | A549/ATCC NSCLC 83.5% | 786-0 renal 33.8% | COLO 205 colon 98.9%

Cc1c(Cl)cccc1NC(=O)c1sc2nc3c(cc2c1N)COCC3
inactive: NCI-H23 lung 36.4% | NCI-H226 lung 76.1% | NCI-H322M lung 60.6% | HOP-62 NSCLC 24.5% | NCI-H460 lung 15.6% | HOP-92 NSCLC 36.3% | NCI-H522 lung 17.3% | A549/ATCC NSCLC 45.9% | 786-0 renal 25.9% | COLO 205 colon 24.1%

O=C(Nc1ccccc1)NS(=O)(=O)c1c[nH]c(=S)[nH]c1=O
inactive: NCI-H23 lung 92.3% | NCI-H226 lung 105% | NCI-H322M lung 104% | HOP-62 NSCLC 72.4% | NCI-H460 lung 106% | HOP-92 NSCLC 115% | NCI-H522 lung 60.7% | A549/ATCC NSCLC 80.7% | 786-0 renal 95.7% | COLO 205 colon 96.5%

O=C1CC23OC4ON=C(Br)C4C2C(O)c2ccccc2N13 (stereo not given)
inactive: NCI-H23 lung 87.9% | NCI-H226 lung 97.7% | NCI-H322M lung 96.8% | HOP-62 NSCLC 106% | NCI-H460 lung 106% | HOP-92 NSCLC 107% | NCI-H522 lung 79.6% | A549/ATCC NSCLC 103% | 786-0 renal 101% | COLO 205 colon 125%

CN(C)[C@@H]1C(=O)C(C(N)=O)=C(O)[C@@]2(O)C(=O)C3=C(O)c4c(O)cc(CN5CCc6ccccc6C5)c(Cl)c4C[C@H]3C[C@@H]12
active: NCI-H23 lung -73.8% | NCI-H226 lung -70.8% | NCI-H322M lung -87.2% | HOP-62 NSCLC -85.4% | NCI-H460 lung -68.7% | HOP-92 NSCLC -82.8% | NCI-H522 lung -79.3% | A549/ATCC NSCLC -85.4% | 786-0 renal -83.8% | COLO 205 colon -78.3%

CCCCn1c(=O)c(/C=C/C(=O)/C=C/c2ccc(O)c(OC)c2)cc2ccc(Cl)cc21
active: NCI-H226 lung -18.4% | NCI-H522 lung -4.4% | 786-0 renal -0.448%
inactive: NCI-H23 lung 27.7% | NCI-H322M lung 50.6% | HOP-62 NSCLC 59.6% | NCI-H460 lung 14.5% | HOP-92 NSCLC 77.3% | A549/ATCC NSCLC 26.4% | COLO 205 colon 29.7%

CC(=O)[C@@H]1CC[C@]2(C(=O)O)CC[C@]3(C)[C@H](CC[C@@H]4[C@@]5(C)Cc6c([nH]c7ccccc67)C(C)(C)[C@@H]5CC[C@]43C)[C@@H]12
inactive: NCI-H23 lung 54.4% | NCI-H226 lung 64% | NCI-H322M lung 77.3% | HOP-62 NSCLC 74.8% | NCI-H460 lung 44.9% | HOP-92 NSCLC 80% | NCI-H522 lung 46.4% | A549/ATCC NSCLC 31.4% | 786-0 renal 75.1% | COLO 205 colon 79.6%

O=C1C(Cl)=C(NCCCN(CCCNC2=C(Cl)C(=O)c3ccccc3C2=O)C2=C(Cl)C(=O)c3ccccc3C2=O)C(=O)c2ccccc21
inactive: NCI-H226 lung 88.1% | NCI-H322M lung 61.5% | HOP-62 NSCLC 102% | NCI-H460 lung 39.2% | HOP-92 NSCLC 87.9% | NCI-H522 lung 73.8% | A549/ATCC NSCLC 45.6% | 786-0 renal 90.5%
active: NCI-H23 lung -13.5% | COLO 205 colon -13.8%

CC(=O)ON1CCCC(P(=O)(OCOC(=O)C(C)(C)C)OCOC(=O)C(C)(C)C)C1=O (stereo not given)
inactive: 786-0 renal 12.3%
active: NCI-H23 lung -16.6% | NCI-H226 lung -4.94% | NCI-H322M lung -10.6% | HOP-62 NSCLC 5.37% | NCI-H460 lung 2.52% | HOP-92 NSCLC -6.66% | NCI-H522 lung -11% | A549/ATCC NSCLC 7.74% | COLO 205 colon 2.35%

O=C1[C@@H](OS(=O)(=O)CC(F)(F)F)[C@H](c2ccc(F)cn2)N1c1cc2c3ccccc3ccc2c2ccccc12
inactive: NCI-H23 lung 84.5% | NCI-H226 lung 92.3% | NCI-H322M lung 104% | HOP-62 NSCLC 88.6% | NCI-H460 lung 104% | HOP-92 NSCLC 71.4% | NCI-H522 lung 35.7% | A549/ATCC NSCLC 82.5% | 786-0 renal 71.7% | COLO 205 colon 101%

COc1cc(/C=C/C(=O)/C=C/c2cc3ccc(Cl)cc3n(Cc3ccccc3)c2=O)ccc1O
inactive: NCI-H322M lung 23.9%
active: NCI-H23 lung -20.6% | NCI-H226 lung -6.08% | HOP-62 NSCLC -6.74% | NCI-H460 lung -29.1% | HOP-92 NSCLC -5% | NCI-H522 lung -37.6% | A549/ATCC NSCLC -3.99% | 786-0 renal -55.7% | COLO 205 colon 7.89%

C=C1C(=O)O[C@H]2[C@H]1CC/C(COC(=O)n1ccnc1)=C\CC[C@@]1(C)O[C@@H]21
inactive: NCI-H23 lung 91.1% | NCI-H226 lung 92.4% | NCI-H322M lung 113% | HOP-62 NSCLC 92.5% | NCI-H460 lung 104% | HOP-92 NSCLC 94.4% | NCI-H522 lung 31.9% | A549/ATCC NSCLC 93% | 786-0 renal 102% | COLO 205 colon 64.6%

C/C(=C\c1cnc(C)s1)[C@@H]1C[C@@H]2O[C@@H]2CCC[C@H](C)[C@H](O)[C@@H](C)C(=O)C(C)(C)[C@@H](O)CC(=O)O1
active: NCI-H522 lung -2.17% | COLO 205 colon -8.64%
inactive: NCI-H23 lung 31.7% | NCI-H226 lung 85.3% | NCI-H322M lung 25.7% | HOP-62 NSCLC 26.5% | NCI-H460 lung 14.9% | HOP-92 NSCLC 52.6% | A549/ATCC NSCLC 42.3% | 786-0 renal 43.6%

COc1cc(/C=C/C(=O)c2ccc(NC(=O)CSc3nnc(-c4cc(OC)c(OC)c(OC)c4)n3-c3ccccc3)cc2)cc(OC)c1OC
inactive: NCI-H322M lung 64.5% | NCI-H460 lung 13% | HOP-92 NSCLC 53.9% | A549/ATCC NSCLC 20.2% | COLO 205 colon 10.2%
active: NCI-H23 lung -3.58% | NCI-H226 lung -64% | HOP-62 NSCLC -9.19% | NCI-H522 lung -4.14% | 786-0 renal -52%

NC(=O)c1ccc(C2C3=C(CCCC3=O)OC3=C2C(=O)c2ccccc2C3=O)cc1 (stereo not given)
inactive: NCI-H226 lung 113% | NCI-H322M lung 104% | HOP-62 NSCLC 23.6% | HOP-92 NSCLC 71.2% | A549/ATCC NSCLC 26.7% | 786-0 renal 94.8%
active: NCI-H23 lung -34.7% | NCI-H460 lung 7.97% | NCI-H522 lung -26.5% | COLO 205 colon -1.47%

C=C(C)[C@@H]1CCC=C2CC[C@]3(C)[C@H](CC[C@@H]4[C@@]5(C)CCCNC(C)(C)[C@@H]5CC[C@]43C)[C@H]21
inactive: NCI-H23 lung 66.5% | NCI-H226 lung 104% | NCI-H322M lung 33.7% | HOP-62 NSCLC 77.8% | HOP-92 NSCLC 79.2% | NCI-H522 lung 66.7% | A549/ATCC NSCLC 13%
active: NCI-H460 lung -24.6% | 786-0 renal -5.34% | COLO 205 colon -43.6%
